PubChem BioAssay (NCATS)
Inconclusive results are not listed. The source made the active and inactive calls. Calls follow the shape of the dose curve; as a rule, active = well fitted curve in the direction sought with a large enough effect; inconclusive = small, poorly fitted or top-dose-only effect, or another doubt; inactive = no such curve, though single readings can be large; an effect the other way counts as inactive or inconclusive.

Legend:
[1] = Quantitative High-Throughput drug screen in 47 multiple myeloma cell lines against the NCATS MIPE library collection: PCM6_Riken cell viability assay (AID 1919870); also: nearly all actives have a fitted effect of over 30% in size; also: potency is read from the fitted curve at half-maximal effect
Summary of the method: (§1)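 Myeloma cells (500/well) treated with MIPE 4.0 compounds for 48 h at 37 °C, 5% CO2. Viability read as ATP via CellTiter-Glo luminescence after 5 min at RT; DMSO-only wells = 100%, media-only = 0% viability.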

[2] = Quantitative High-Throughput drug screen in 47 multiple myeloma cell lines against the NCATS MIPE library collection: RPMI8226_ATCC cell viability assay (AID 1919871); also: nearly all actives have a fitted effect of over 30% in size; also: potency is read from the fitted curve at half-maximal effect
Summary of the method: as §1

[3] = Quantitative High-Throughput drug screen in 47 multiple myeloma cell lines against the NCATS MIPE library collection: OPM2_DSMZ cell viability assay (AID 1919872); also: nearly all actives have a fitted effect of over 30% in size; also: potency is read from the fitted curve at half-maximal effect
Summary of the method: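 Viability readout: CellTiter-Glo luminescence following 5 min room-temperature incubation with reagent. Prior exposure: 48 h, 37C, humidified 5% CO2, 500 cells per well.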

[4] = Quantitative High-Throughput drug screen in 47 multiple myeloma cell lines against the NCATS MIPE library collection: KMS11_JCRBsus cell viability assay (AID 1919873); also: nearly all actives have a fitted effect of over 50% in size; also: potency is read from the fitted curve at half-maximal effect
Summary of the method: as §1

[5] = Quantitative High-Throughput drug screen in 47 multiple myeloma cell lines against the NCATS MIPE library collection: KMS28BM_JCRB cell viability assay (AID 1919874); also: nearly all actives have a fitted effect of over 35% in size; also: potency is read from the fitted curve at half-maximal effect
Summary of the method: as §1

[6] = molecular target: Cytochrome P450 3A4 (Homo sapiens) (UniProt P08684); test: qHTS for inhibitors of CYP3A4 against the NCATS DSHEA and TCM libraries (AID 1919971);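 also: inhibition lowers luminescence from luciferin made by CYP3A4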
Summary of the method: (§2)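 Luminescent P450-Glo readout. Enzyme plus pro-luciferin substrate in manufacturer buffer (typically 100 mM KPO4); 15 min RT preincubation; 1x NADPH regenerating system, 30-45 min RT in the dark; detection reagent 30 min.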

[7] = molecular target: Cytochrome P450 2D6 (Homo sapiens) (UniProt P10635); test: qHTS for inhibitors of CYP2D6 against the NCATS DSHEA and TCM libraries (AID 1919972)
Description: Assay Development and Screening Technology Laboratory (ADST)
National Center for Advancing Translational Sciences (NCATS), Rockville, MD
National Institute of Health (NIH), Bethesda, Maryland
Dietary Supplements and Natural Products have minor oversight of their safety and efficacy. We assembled a collection of Dietary Supplements and Natural Products (DSNP) as well as Traditional Chinese Medicinal (TCM) Plant extracts, which were screened against an in vitro panel of assays, including a liver cytochrome p450 enzyme panel, CAR/PXR signaling pathways, and P-gp transporter assays, to assess their activity. This pipeline facilitated the interrogation of Natural Product-Drug Interaction (NaPDI) through prominent metabolizing pathways. In addition, we compared the activity profiles of the DSNP/TCM substances with those of an approved drug collection. Many of the approved drugs have well-annotated mechanisms of action (MOA) while the MOAs for most of the DSNP and TCM samples remain unknown. […] Overall, we highlight four significant bioactivity profiles (measured by p-values) as examples of this prediction. […] To profile potential P-gp activity, a differential cell viability was measured against two cell lines: a parental KB-3-1 human cervical adenocarcinoma cell line and the drug-resistant subline KB-8-5-11 that overexpresses P-gp. […]
9; Read; Luminescence; ViewLux plate reader. […]

[8] = molecular target: Cytochrome P450 2C9 (Homo sapiens) (UniProt P11712); test: qHTS for inhibitors of CYP2C9 against the NCATS DSHEA and TCM libraries (AID 1919973);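 also: luminogenic pro-luciferin CYP2C9 substrate turned into luciferin with NADPH regeneration; series mostly up to about 34 µM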
Summary of the method: as §2

[9] = molecular target: Cytochrome P450 2C19 (Homo sapiens) (UniProt P33261); test: qHTS for inhibitors of CYP2C19 against the NCATS DSHEA and TCM libraries (AID 1919974);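 also: luminescence from luciferin released by CYP2C19 oxidation of a pro-luciferin substrate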
Summary of the method: as §2

[10] = KB-3-1 P-gp reporter qHTS against the NCATS DSHEA and TCM libraries (AID 1919975)
Summary of the method: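 CellTiter-Glo luminescence viability readout; KB-3-1 parental cells, 500/well, attached ~4 h, then compound for ~72 h, 37C, 5% CO2. Bortezomib intraplate control.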

Measured: Potency

Cytochrome P450 2C19 (Homo sapiens), sequence (P33261 whole entry, looked up): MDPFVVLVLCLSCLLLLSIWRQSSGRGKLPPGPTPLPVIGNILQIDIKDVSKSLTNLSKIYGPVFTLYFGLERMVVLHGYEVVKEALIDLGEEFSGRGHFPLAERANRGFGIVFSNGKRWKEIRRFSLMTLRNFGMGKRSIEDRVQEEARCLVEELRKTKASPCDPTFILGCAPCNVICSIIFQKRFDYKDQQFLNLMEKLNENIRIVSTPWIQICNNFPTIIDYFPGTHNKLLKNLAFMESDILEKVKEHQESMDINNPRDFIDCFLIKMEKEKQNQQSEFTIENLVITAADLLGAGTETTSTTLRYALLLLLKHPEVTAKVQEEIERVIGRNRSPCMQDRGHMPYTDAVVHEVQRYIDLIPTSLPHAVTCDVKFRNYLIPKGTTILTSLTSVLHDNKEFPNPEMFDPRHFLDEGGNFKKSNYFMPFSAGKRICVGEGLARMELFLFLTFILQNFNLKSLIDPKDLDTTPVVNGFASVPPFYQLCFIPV
Cytochrome P450 2D6 (Homo sapiens), sequence (P10635 whole entry, looked up): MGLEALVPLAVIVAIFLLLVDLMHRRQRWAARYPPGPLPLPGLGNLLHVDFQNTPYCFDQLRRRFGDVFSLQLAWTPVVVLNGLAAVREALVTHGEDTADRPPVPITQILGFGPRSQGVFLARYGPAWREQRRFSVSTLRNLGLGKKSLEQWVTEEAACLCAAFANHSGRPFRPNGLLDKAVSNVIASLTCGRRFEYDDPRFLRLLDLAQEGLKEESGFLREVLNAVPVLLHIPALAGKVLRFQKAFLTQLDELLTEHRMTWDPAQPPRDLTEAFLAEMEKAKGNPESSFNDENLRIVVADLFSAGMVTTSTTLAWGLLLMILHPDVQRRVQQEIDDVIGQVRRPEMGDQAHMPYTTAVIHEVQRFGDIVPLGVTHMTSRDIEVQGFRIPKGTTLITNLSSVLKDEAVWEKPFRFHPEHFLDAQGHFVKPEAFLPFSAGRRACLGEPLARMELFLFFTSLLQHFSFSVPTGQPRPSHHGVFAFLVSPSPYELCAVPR
Cytochrome P450 2C9 (Homo sapiens), sequence (P11712 whole entry, looked up): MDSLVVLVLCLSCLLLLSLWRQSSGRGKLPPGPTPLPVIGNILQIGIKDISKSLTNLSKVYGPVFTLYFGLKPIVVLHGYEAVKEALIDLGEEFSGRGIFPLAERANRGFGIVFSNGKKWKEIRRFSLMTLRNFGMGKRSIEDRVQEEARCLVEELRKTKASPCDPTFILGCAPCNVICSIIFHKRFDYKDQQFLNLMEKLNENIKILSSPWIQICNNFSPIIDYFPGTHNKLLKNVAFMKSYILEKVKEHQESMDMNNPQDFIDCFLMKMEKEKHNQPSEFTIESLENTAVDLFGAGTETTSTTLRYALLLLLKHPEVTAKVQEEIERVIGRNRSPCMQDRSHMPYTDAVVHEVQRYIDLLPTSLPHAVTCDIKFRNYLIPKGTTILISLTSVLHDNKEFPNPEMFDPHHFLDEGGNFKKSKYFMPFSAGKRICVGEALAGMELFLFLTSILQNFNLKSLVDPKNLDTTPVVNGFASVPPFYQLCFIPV
Cytochrome P450 3A4 (Homo sapiens), sequence (P08684 whole entry, looked up): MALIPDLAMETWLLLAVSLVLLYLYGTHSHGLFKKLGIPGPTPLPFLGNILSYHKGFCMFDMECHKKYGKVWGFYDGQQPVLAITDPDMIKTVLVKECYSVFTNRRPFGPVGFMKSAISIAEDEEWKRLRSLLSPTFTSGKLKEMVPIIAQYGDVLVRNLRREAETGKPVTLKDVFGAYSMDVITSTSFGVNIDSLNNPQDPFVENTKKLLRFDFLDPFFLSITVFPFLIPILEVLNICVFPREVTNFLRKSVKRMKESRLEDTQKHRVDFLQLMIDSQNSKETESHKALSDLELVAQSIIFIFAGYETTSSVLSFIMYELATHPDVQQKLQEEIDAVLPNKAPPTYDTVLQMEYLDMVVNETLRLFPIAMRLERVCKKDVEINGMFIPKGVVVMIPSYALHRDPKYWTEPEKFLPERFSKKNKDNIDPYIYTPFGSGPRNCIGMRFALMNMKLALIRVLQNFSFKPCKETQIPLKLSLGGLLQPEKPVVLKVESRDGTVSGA

COc1c(Cl)cc2c([nH]c3cnccc32)c1NC(=O)c1cccnc1C
inactive: [2] | [3]
active: [1] 1.66 µM | [4] 23.5 µM | [5] 26.4 µM

OCCn1cc(-c2cnc3nnn(Cc4ccc5ncccc5c4)c3n2)cn1
inactive: [1] | [2] | [4]

Cc1cn[nH]c1
active: [1] 0.0833 µM | [2] 0.118 µM | [3] 4.18 µM | [4] 0.166 µM | [5] 0.0469 µM

C[C@]12CC[C@H](O)CC1=CC[C@@H]1[C@H]2CC[C@]2(C)C(c3cccnc3)=CC[C@H]12
inactive: [1] | [2] | [3] | [5]

O=C(C=Cc1ccc(/C=C/C(=O)Nc2ccc(C3=NCCN3)cc2)cc1)Nc1ccc(C2=NCCN2)cc1
inactive: [1] | [2] | [4] | [5]
active: [3] 0.662 µM

Cc1c(CN2CCN(C(=O)C(C)C)CC2)sc2c(N3CCOCC3)nc(-c3cnc(N)nc3)nc12
active: [1] 0.235 µM | [2] 0.0296 µM | [3] 0.118 µM | [5] 0.0372 µM

COc1cccc2cc(-c3nc(C4CCC(C(=O)O)CC4)n4ncnc(N)c34)[nH]c12 (stereo not drawn)
active: [1] 1.87 µM | [2] 0.59 µM | [3] 2.96 µM | [4] 0.132 µM | [5] 1.48 µM

COc1ccc(CC2=NN3C([C@@H](CCc4ccccc4)[C@@H](C)O)=NC(C)C3C(=O)N2)cc1OC (stereo partly drawn)
inactive: [1] | [2] | [3] | [4] | [5]

CC(c1cc2ccccc2s1)N(O)C(N)=O (stereo not drawn)
inactive: [1] | [2] | [3] | [4] | [5]

Nc1nc2c(ncn2COCCO)c(=O)[nH]1
inactive: [2] | [3] | [4]
active: [1] 23.5 µM

O=C(c1cc(Cc2n[nH]c(=O)c3ccccc23)ccc1F)N1CCN(C(=O)C2CC2)CC1
inactive: [2] | [3] | [5]
active: [1] 11.8 µM

O=c1[nH]cnc2[nH]ncc12
inactive: [1] | [2] | [4]

NC(=O)c1cnccn1
not listed: [5]
inactive: all other assays above

COc1ccc2nc(S(=O)Cc3ncc(C)c(OC)c3C)[nH]c2c1 (stereo not drawn)
active: [1] 20.9 µM
inactive: [2] | [4]

O=c1n(CCCN2CCN(c3cccc(Cl)c3)CC2)nc2ccccn12
inactive: [1] | [2] | [3] | [4]

Cc1[nH]c(=O)c(C#N)cc1-c1ccc2nccn2c1
active: [1] 2.64 µM
inactive: [2] | [3] | [4] | [5]

Cc1cc2c(C(C)C)c(O)c(O)c(C=O)c2c(O)c1-c1c(C)cc2c(C(C)C)c(O)c(O)c(C=O)c2c1O
active: [1] 6.62 µM | [2] 20.9 µM | [3] 18.7 µM | [4] 5.9 µM | [5] 10.5 µM

CC(C)(Sc1ccc(CCN(CCCCC2CCCCC2)C(=O)NC2CCCCC2)cc1)C(=O)O
inactive: [1] | [4] | [5]
active: [2] 4.18 µM

N=c1nc(N2CCCCC2)cc(N)n1O
inactive: [2] | [4]
active: [1] 23.5 µM

NNCCc1ccccc1
inactive: [1] | [2] | [4]

COc1cc(F)c(F)c(Nc2ccc(I)cc2F)c1NS(=O)(=O)C1(C[C@H](O)CO)CC1
active: [1] 14.8 µM | [2] 10.5 µM | [4] 16.6 µM | [5] 20.9 µM
inactive: [3]

NC(=O)C1CCCc2c1[nH]c1ccc(Cl)cc21 (stereo not drawn)
inactive: [2] | [3] | [4]
active: [1] 16.6 µM

CC1(C)CNc2cc(NC(=O)c3cccnc3NCc3ccncc3)ccc21
active: [1] 1.32 µM | [2] 18.7 µM | [4] 20.9 µM

COc1cc(Oc2ccnc3cc(OC)c(OC)cc23)ccc1NC(=O)NC(C)c1nccs1 (stereo not drawn)
active: [1] 13.2 µM | [2] 16.6 µM | [4] 18.7 µM

CCOc1cc(C=C2C(=O)N(c3ccccc3)N=C2C)cc(Cl)c1OCC(=O)OC
active: [1] 16.6 µM
inactive: [2] | [3] | [4] | [5]

CCOC(=O)C1=C[C@]2(CC)CCCN3CCc4c(n1c1ccccc41)[C@@H]32
active: [1] 8.33 µM | [2] 14.8 µM | [3] 26.4 µM | [4] 8.33 µM | [5] 8.33 µM
